HCMV inh = qHTS Assay for inhibitors of the human cytomegalovirus (HCMV); activity change, negative = inhibition, % at 57.5 µM; 410,000 compounds, 4.5% hits; HFF cells, HCMV-luciferase reporter, 72 h; stronger effect = lower value; AID 1259415, 2018; in the data active = activity change below about -60%; inconclusive = no clear call, values can overlap the other calls; inactive = above about -39%
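After 16 h attachment at 37C, HFF cells received test compound and HCMV-luciferase (1 PFU/cell); reporter luminescence read 72 h later, data normalized against buffer-only and known inhibitor Salinomycin.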
FMDV antiviral = High Throughput Screening for Foot and Mouth Disease Virus Antivirals | FMDV antiviral cell-based qHTS | Potency, µM (series often up to 57.9 µM), for inactives: at the highest dose activity change, negative = inhibition, hits mostly inhibitors | 410,000 compounds, 1.2% hits | AID 1159524, 2015; calls by dose curve; tested in HEK293T cells; also: read-out not given here; potency is read from the fitted curve at half-maximal effect; nearly all actives have a fitted effect of over 45% in size
HCV inhibitor = qHTS Assay for Inhibitors of Hepatitis C Virus (HCV); Huh7.5.1 HCVcc-Cre infection, luciferase reporter, 44 h; AID 651820, 2012; Potency, µM (titrated, usually from 41.8 µM), for inactives: at the highest dose activity change, negative = inhibition, usual class: inhibitors; 340,000 compounds, 3.4% hits; active = well fitted inhibition curve with a large enough effect; inconclusive = small, poorly fitted or top-dose-only effect, or another doubt; inactive = no such curve, though single readings can be large or run the other way; also: potency is read from the fitted curve at half-maximal effect
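Reporter virus HCVcc-Cre (~0.5 moi) infects cells exposed to compound; seeding density 1,000 cells/well with 4 h settling beforehand. Luminescence, 15 sec read, taken 44 h post-infection following a 15 min RT substrate incubation.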
Marburg entry inh = qHTS for inhibitors of binding or entry into cells for Marburg Virus | Potency, µM (series often up to 37.8 µM), for inactives: at the highest dose activity change, negative = inhibition, usual class: inhibitors | Marburg virus pseudotyped entry inhibition, cell reporter | 300,000 compounds, 1.8% hits | AID 540276, 2011; calls by dose curve; tested in HEK293 cells; also: potency is read from the fitted curve at half-maximal effect
Lassa entry inh = qHTS for Inhibitors of binding or entry into cells for Lassa Virus. Potency, µM (doses to about 37.9 µM), inactives show top-dose activity change, negative = inhibition, most hits filed as inhibitors. Lassa virus pseudotype entry inhibition, cell reporter. 300,000 compounds, 1.2% hits; calls by dose curve; tested in HEK293 cells; also: potency is read from the fitted curve at half-maximal effect; nearly all actives have a fitted effect of over 50% in size
* marks the source's active call; other numbers are inactive results; ? = inconclusive; . = no result shown; [ ] = dose if it differs, or a comment. This is a sample that favours compounds with a hit; in the whole collection about 7.9% have one here. % is scaled to controls: 0 for no effect and ±100 for the full control effect.

SMILES	HCMV inh	FMDV antiviral	HCV inhibitor	Marburg entry inh	Lassa entry inh
CN(C(=O)CCn1c(=S)oc2ccccc21)c1ccc(F)cc1	-89*	-5%	8%	.	.
CC(C)(C)c1cc(NCCCn2ccnc2)n2ncc(-c3ccc(Cl)cc3)c2n1	-21	6%	25µM*	?	?
CCCC(=O)NC(c1ccco1)c1c(O)ccc2ccccc12 (stereo unspecified)	-84*	-9%	-11%	?	-1%
Cc1c(C(=O)c2cccc3ccccc23)c2cccc3c2n1[C@H](CN1CCOCC1)CO3	-98*	-29%	?	8.9µM*	21µM*
COc1cccc(C(=O)N2CCC(N3CCN(Cc4ccc(F)cc4)C(=O)C3=O)CC2)c1	-2	-1%	.	.	20%[46.1 µM]
CCOC(=O)N1CCC(NC(=O)c2ccc(N3CCC4(CC3)OCCO4)c([N+](=O)[O-])c2)CC1	-28	25µM*	-4%	?	?
Cc1nc(N2CCN(Cc3ccccc3)CC2)nc2c1CCC2	?	-13%	?	?	-26%[46.1 µM]
CCN(C(=O)COC(=O)c1ccc2[nH]c3c(c2c1)CCCC3)C1CCS(=O)(=O)C1 (stereo unspecified)	-25	-11%	-26%	-4%[46.1 µM]	-3%
COc1cc(CN(C(=O)c2ccccc2)c2ccccn2)cc(OC)c1OC	-3	-12%	.	-1%[46.1 µM]	-12%[46.1 µM]
Cc1ccc(C(=O)C2CCNCC2)cc1	39	12%	8%	-38%	24%
O=C(c1ccc(Cl)c(Cl)c1)c1cc(-c2ccccn2)c(N2CCOCC2)s1	-75*	-23%	1%	?	-10%
COc1ccc(N2CCOCC2)c(NC(=O)c2ccc(Br)o2)c1	-81*	?	.	?	-4%
CN(C)S(=O)(=O)c1cc(NC(=O)CN2CCN(c3ccc(O)cc3)CC2)ccc1Cl	6	-8%	1%	?	?
O=C(Nc1c(C(=O)N2CCC(N3CCCCC3)CC2)oc2ccccc12)c1c(F)cccc1F	-2	-6%	?	.	29%[46.1 µM]
O=C(NCCc1c[nH]c2ccccc12)C(=O)NCC1OCCCN1S(=O)(=O)c1ccc(F)cc1 (stereo unspecified)	?	?	?	-35%	?
N[C@H](Cc1cccc(-c2ccccc2CP(=O)(O)O)c1)C(=O)O	.	.	.	6%	.
O=C(NCCc1c[nH]c2ccccc12)C(=O)NCC1OCCN1S(=O)(=O)c1cc(F)ccc1F (stereo unspecified)	-3	?	-27%	.	.
CCC(C(=O)Nc1ccc(C)c(C)c1)n1c(=O)c(C(F)(F)F)nc2ccccc21 (stereo unspecified)	-7	-17%	.	.	15%[46.1 µM]
COc1ccc(S(=O)(=O)N2CCCCC2)cc1NC(=O)CN(C)C1CCCCC1	-38	16%	11µM*	?	?
COc1ccc(-c2csc3ncnc(N4CCN(S(=O)(=O)c5ccc(C)c(C)c5)CC4)c23)cc1	-1	-26%	11µM*	?	?
CC/C(=N\Nc1ccccc1)c1c(O)n(C)c(=O)n(C)c1=O	2	?	-8%	0%	-1%
NNc1ccc(Cc2ccc(Cl)cc2Cl)nn1	-70*	-3%	?	?	-29%[46.1 µM]
CC(C)CON=C1C[C@@H](O)[C@@H](O)[C@@H]2[C@H]3C(=O)N(c4ccc(F)cc4F)C(=O)[C@@H]3CC[C@H]12	.	.	.	-10%[14.2 µM]	.
CCOc1ccc(-n2nc3ccc(NC(=O)Cc4ccccc4)cc3n2)cc1	-107*	22µM*	.	.	-7%[46.1 µM]
O=C(Cn1nc2ccccc2n1)N1CCOc2ccc(CN3CCc4sccc4C3)cc2C1	.	-3%	.	.	.
CC1CCN(S(=O)(=O)c2ccc3c(ccc(=O)n3CC(=O)NCc3ccccc3)c2)CC1	10	-13%	.	.	15%[46.1 µM]
Cc1c(NC(=O)c2ccc(Cl)c([N+](=O)[O-])c2)cccc1-n1cnnn1	11	-27%	11µM*	?	?
CC(=O)OC(C)(C)/C=C/C(=O)[C@](C)(O)[C@H]1[C@H](O)C[C@@]2(C)[C@@H]3CC=C4[C@H](C[C@H](O)C(=O)C4(C)C)[C@]3(C)C(=O)C[C@]12C	.	18µM*	-16%	?	0.29µM*
CCCC/C=C1/CCC(CN(C)C)C1=O (stereo unspecified)	.	28µM*	?	5%	7%[46.1 µM]

Screening results as filed in PubChem.
